Drawing on ChEMBL document CHEMBL1961873, “Compounds: GSK PKIS; Assays: Nanosyn kinase panel” (2012), this text covers inhibition for 31 molecules.

Each structure is given as a SMILES string. Values joined by “and” are separate entries in the source; they are usually repeats but may differ in a detail not shown here. Equal entries are not always repeated.

For this test, the target named is Dual specificity protein kinase CLK3 (Homo sapiens) (UniProt P49761). The conditions noted are these: at 0.1 µM.
Dual specificity protein kinase CLK3 (Homo sapiens), sequence (P49761 whole entry, looked up): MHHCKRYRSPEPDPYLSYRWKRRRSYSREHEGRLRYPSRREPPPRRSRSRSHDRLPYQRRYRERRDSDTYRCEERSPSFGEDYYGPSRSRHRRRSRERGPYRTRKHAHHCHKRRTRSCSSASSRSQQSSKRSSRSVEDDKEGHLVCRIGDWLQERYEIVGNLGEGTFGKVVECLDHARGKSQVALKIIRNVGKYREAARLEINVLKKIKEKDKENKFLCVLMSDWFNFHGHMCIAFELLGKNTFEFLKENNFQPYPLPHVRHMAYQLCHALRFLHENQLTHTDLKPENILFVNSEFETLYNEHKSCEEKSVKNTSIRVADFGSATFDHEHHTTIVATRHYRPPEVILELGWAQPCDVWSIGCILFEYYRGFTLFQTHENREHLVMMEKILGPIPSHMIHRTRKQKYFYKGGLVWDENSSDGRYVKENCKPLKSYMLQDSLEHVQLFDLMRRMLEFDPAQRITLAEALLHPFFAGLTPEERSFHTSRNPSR
The inhibition is the drop in the measured response relative to a control, in per cent. With `Cc1cc(O)cc(C)c1/C=C/c1cncc(C(N)=O)c1`, the inhibition worked out at 1.21%.
In the case of `CC1=C(C(=O)Nc2ccc3[nH]ncc3c2)C(c2ccc(F)cc2)N=C(c2ccc(C(F)(F)F)nc2)N1` (stereo unspecified), the inhibition was determined as 1.34%.
Take `COc1c(C(N)=O)cc(-c2ccc(Cl)cc2)cc1-c1ccc(S(N)(=O)=O)cc1`: the inhibition worked out at 0.71%.
Take `Cc1cc(O)cc(C)c1/C=C/c1cncc(C(=O)OC(C)(C)C)c1`: the inhibition was 3.45%.
For the molecule `COc1ccc(Nc2ncc(-c3ccccc3)o2)cc1OC`, the inhibition amounted to 2%.
In the case of `Fc1ccc(Nc2nccc(-c3c(-c4ccc(C(F)(F)F)cc4)nn4ncccc34)n2)cc1F`, the inhibition is 2.2%.
Turning to `O=C(O[C@H]1CN[C@H](C#Cc2cc3ncnc(Nc4ccc(OCc5cccc(F)c5)c(Cl)c4)c3s2)C1)N1CCOCC1`, the inhibition came to 2.68%.
The same measure for `COc1ccc2ncn(-c3cc(O[C@H](C)c4ccccc4C(F)(F)F)c(C(N)=O)s3)c2c1`: -0.05%; for `CNC(=O)c1ncccc1Nc1nc(Nc2cc3c(cc2OC)CCCN3C(=O)CN(C)C)nc2[nH]ccc12`: 1.98%; for `COc1ccccc1-c1cc(/C=C2\C(=O)Nc3ncc(Br)cc32)cc(Br)c1O`: 2.35%.
Regarding `c1cnn2ncc(-c3ccnc(NCCCN4CCOCC4)n3)c2c1`, the inhibition is 0.39%.
On to `CCCNc1cccc(-n2ncc3c(N/N=C/c4ccncc4)ncnc32)c1`, for which the inhibition turned out to be 0.61%.
Take `OCCCNc1nccc(-c2c(-c3ccc(F)cc3)nn3cc(C(F)(F)F)ccc23)n1`: the inhibition was 0.35%.
As for `CS(=O)(=O)Nc1ccc(-c2ccc3c(NC(=O)C4CC4)n[nH]c3c2)cc1`, the figure is 1.51%; as for `CN1CCC(C(=O)Nc2n[nH]c3nc(-c4ccc(O)cc4)c(Br)cc23)CC1`, -1.53% and 0.88%; as for `CS(=O)(=O)Nc1ccc(-c2cc(-c3ccccc3)cc(C(N)=O)c2N)cc1`, 0.2%.
The same measure for `COc1cccc(Nc2nccc(-c3cnn4ncccc34)n2)c1`: 23.2%; for `CS(=O)(=O)CCNCc1ccc(-c2ccc3ncnc(Nc4ccc(OCc5ccccc5)cc4)c3c2)o1`: 0.41%; for `CC(C)c1ccc(-c2cc(-c3c[nH]nc3-c3ccccn3)ccn2)cc1`: 0.15%.
As for `FC(F)(F)CNc1nccc(-c2cnn3ncccc23)n1`, the figure is 0.47%; as for `Cc1nnc(-c2cccc(-c3ccc(C(=O)NCC4CC4)cc3)c2)o1`, 2.84%.
`COc1ccc(-c2nn3ncccc3c2-c2ccnc(Nc3ccc(F)c(F)c3)n2)cc1`: the inhibition came out at 2.08%.
As for `O=C(Nc1n[nH]c2nnc(-c3cccnc3)cc12)C1CC1`, the figure is 0.24%; as for `NS(=O)(=O)c1ccc(N/N=C2\C(=O)Nc3cccc(CCc4ccncc4)c32)cc1`, 0.97%.
In the case of `CNC(=O)c1cncc(/C=C/c2ccccc2C)c1`, the inhibition was found to be 1.79%.
The same measure for `NS(=O)(=O)c1ccc(N/N=C2\C(=O)Nc3ccc(C(=O)NCc4ccncc4)cc32)cc1`: 1.92%; for `CCS(=O)(=O)c1ccc(OC)c(Nc2ncc(-c3cccc(F)c3)o2)c1`: 2.49%.
With `COc1cccc(-n2ncc3c(N/N=C/c4ccc(C(=O)NCCN(C)C)cc4)ncnc32)c1`, the inhibition was found to be 5.88%.
For `COC(=O)Nc1nc2ccc(Oc3ccc(NC(=O)Nc4cc(C(F)(F)F)ccc4F)cc3)cc2s1`, the inhibition stood at 0.06%.
For the molecule `Cn1c(-c2nonc2N)nc2cnccc21`, the inhibition was 1%.
The same measure for `CCN1CCC(C(=O)Nc2n[nH]c3nnc(-c4cccc(F)c4F)cc23)CC1`: 1.25%.
